Pf growth 96h: Primary qHTS for delayed death inhibitors of the malarial parasite plastid, 96 hour incubation; P. falciparum luciferase reporter growth, 96 h; Potency, µM (doses to about 28.7 µM), hits mostly inhibitors; 320,000 tested, 6.9% active
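Two parasite generations (96 h, 37 C, 5% CO2) of compound exposure in infected erythrocytes (0.05% parasitemia, 2% hematocrit). Luciferase-reporter P. falciparum; decreased luminescence indicates inhibited growth, aimed at apicoplast-acting delayed death.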
HCV inh: qHTS Assay for Inhibitors of Hepatitis C Virus (HCV) | Huh7.5.1 HCVcc-Cre infection, luciferase reporter, 44 h | Potency, µM (top dose mostly 41.8 µM), hits mostly inhibitors | 340,000 tested, 3.4% active
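Cells (1,000/well) were plated 4 h before compound, then infected with HCVcc-Cre virus (~0.5 moi). After 44 h further culture, infection was read as luciferase luminescence following a 15 min substrate incubation at room temperature.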
HCMV inh: qHTS Assay for inhibitors of the human cytomegalovirus (HCMV); HFF cells, HCMV-luciferase reporter, 72 h; stronger effect = lower value; activity change, negative = inhibition, % at 57.5 µM; 410,000 tested, 4.5% active; AID 1259415, 2018; in the data active = activity change below about -60%; inconclusive = no clear call, values can overlap the other calls; inactive = above about -39%
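Luciferase read-out from HCMV-luciferase-infected HFFs (MOI 1 PFU/cell) 72 h post infection at 37C; compounds added after 16 h cell attachment; activity normalized between buffer-only basal and Salinomycin (10uM) inhibitor controls.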
Lassa entry inh: qHTS for Inhibitors of binding or entry into cells for Lassa Virus; AID 540256, 2011; 300,000 tested, 1.2% active; Potency, µM (top dose mostly 37.9 µM), actives largely listed as inhibitors; Lassa virus pseudotype entry inhibition, cell reporter; calls by dose curve; tested in HEK293 cells; also: nearly all actives have a fitted effect of over 50% in size
Pf growth 48h: Primary qHTS for delayed death inhibitors of the malarial parasite plastid, 48 hour incubation. P. falciparum luciferase growth in erythrocytes, 48 h. Potency, µM (top dose mostly 28.7 µM), most hits filed as inhibitors. 310,000 tested, 5.9% active. AID 504832, 2011
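Firefly luciferase activity from engineered P. falciparum reports growth; inhibitors lower the luminescent signal. Cultures contained 2% hematocrit erythrocytes at 0.1% final parasitemia.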
Marburg entry inh: qHTS for inhibitors of binding or entry into cells for Marburg Virus; 300,000 tested, 1.8% active; AID 540276, 2011; Marburg virus pseudotyped entry inhibition, cell reporter; Potency, µM (highest dose often 37.8 µM), hits mostly inhibitors; calls by dose curve; tested in HEK293 cells
Numbers stand for hits; - = inactive; ? = inconclusive; . = no result given; [ ] = dose if it differs, or a comment. Most compounds without a hit are left out; they make up all but 14% or so of the library. Unless noted, calls follow the shape of the dose curve; as a rule, active = well fitted inhibition curve with a large enough effect; inconclusive = small, poorly fitted or top-dose-only effect, or another doubt; inactive = no such curve, though single readings can be large or run the other way.

SMILES	Pf growth 96h	HCV inh	HCMV inh	Lassa entry inh	Pf growth 48h	Marburg entry inh
CCC(C)CN1C(=O)CN(S(C)(=O)=O)CC1(C)C(=O)NCc1ccccc1 (centres undefined)	.	.	-	.	.	.
Cc1ccc(Cl)cc1-n1nnc(-c2nsc(NC(=O)c3ccccc3Cl)n2)c1C	.	.	-	?	.	?
O=C(O)c1ccccc1OCCOc1ccccc1	-	-	-	-	-	-
COc1ccccc1C1C2C(=O)N(c3ccccc3)C(=O)C2ON1c1ccccc1 (centres undefined)	8.28µM	-	-	-	-	-
O=C(NCC(F)(F)F)c1cc2c(c(-c3cccc(-c4ccccc4F)c3)n1)[C@@H](CCO)N(C(=O)CC1CC1)C2	.	.	-	.	.	.
COc1cc(OC)cc(C(=O)Nn2cc(C(=O)Nc3ccccc3F)c3ccccc3c2=O)c1	?	-	-	-	-	?
COc1ccc(S(=O)(=O)NC(=O)C2(C)CCN2C(=O)C2(c3ccccc3)CCCC2)cc1 (centres undefined)	.	.	-	.	.	.
C[C@H](N)C(=O)NC[C@H]1O[C@@H](n2cnc3c(N)ncnc32)[C@H](O)[C@@H]1O	.	-	-74.6	.	.	.
COc1ccc(N(C)S(=O)(=O)c2c(C)[nH]c(=O)[nH]c2=O)c(OC)c1	6.6µM	-	-	-	-	-
CCOc1ccccc1NC(=O)c1c(NC(=O)c2cccc(C)c2)sc2c1CCCC2	.	.	-85	-	.	.
Oc1ccccc1C1SC(c2ccccc2O)SC(c2ccccc2O)S1 (centres undefined)	.	?	-	?	.	?
Cc1ccc2c(c1)N(C(=O)N1CCC(C(=O)NC3CCCCCC3)CC1)CCO2	.	.	-	-	.	.
Nc1cc(-c2ccc(Br)cc2)nn1S(=O)(=O)c1ccccc1	?	-	?	-	?	-
COc1cccc(C(=O)Nc2cc(C(=O)NCc3ccc(C)cc3)ccc2N2CCC3(CC2)CC(c2ccccc2)=NO3)c1	1.3µM	-	-	.	?	.
CC(C)CCNC(=O)c1cc(C(=O)c2cc(Br)ccc2O)cn(CCC(C)C)c1=O	0.415µM	?	-72.7	-	1.04µM	-
Cc1ccc(CN2CCN(CC(=O)N3CCC(C(N)=O)CC3)C2=O)cc1	.	-	-	.	.	.
COc1ccc2c(c1)c(C)cc[n+]2Cc1ccccc1	-	-	-85	.	?	.
Cn1c(Cc2ccccc2)nnc1SCc1cc(=O)n2ccsc2n1	-	-	-63	-	-	-
CCOCCCNC(=O)c1c(NC(=O)c2cc(=O)c3cc(C)c(C)cc3o2)sc2c1CCC2	.	.	-	-	.	-
COc1ccc(C2(CNC(=O)/C=C/c3ccco3)CCCC2)cc1OC	?	-	-	-	6.6µM	-
COc1ccc2nc(NCCNC(=S)NCCCN3CCOCC3)c(C#N)cc2c1	-[5.75 µM]	-	-	.	?	.
ON(CCc1ccccn1)Cc1ccccc1	.	-	-	-	.	-
CSc1nnc2c3ccccc3n(Cc3ccccc3)c2n1	.	-	-	-	-	-
CCc1cnc2c(c1SCC(=O)NCc1ccc(C)cc1)c(=O)n(C)c(=O)n2C	.	.	-	-	.	.
O=C(CCc1nc2ccccc2[nH]1)Nc1ccc2c(c1)OCCO2	1µM	-[8.37 µM]	-	-	-	?
SMILES	Pf growth 96h	HCV inh	HCMV inh	Lassa entry inh	Pf growth 48h	Marburg entry inh
Cc1cc(NCc2ccco2)nc2cc(O)ccc12	5.2µM	-	-	.	3.3µM	.
Fc1cccc(/C=C2\CCCC3=C2NC(=S)NC3c2cccc(F)c2)c1 (centres undefined)	4.1µM	8.9µM	-	.	2.6µM	.
Cc1ccc(CNC(=O)c2ccc(N3CCC4(CC3)CC(c3cccc(Br)c3)=NO4)c(NC(=O)c3ccc(Cl)c([N+](=O)[O-])c3)c2)cc1	.	-	-	.	.	.
CCOc1ccc(N(Cc2ccccc2)C(=O)c2nc(SC)ncc2Cl)cc1	.	.	-	-	.	?
CS(=O)(=O)c1ncc(Cl)c(C(=O)N(Cc2ccc(Cl)cc2)Cc2ccco2)n1	.	.	-107	?	.	?
Cc1cccc2cc(C#N)c(NCCNC(=S)NCCCN3CCOCC3)nc12	-	11.2µM	-	-	10.4µM	?
CCOC(=O)N1CCC(NC(=O)C2CCN(c3nc(-c4ccc(OC)cc4)no3)CC2)CC1	-	?	-65	-	?	-
COc1cc(/C=N/Nc2ccccn2)ccc1OCC(C)C	?	8.9µM	-	-	-	?
COc1ccc(C(C)=O)cc1CS(=O)(=O)CC(=O)NCCc1c[nH]c2ccccc12	10µM	-	-	.	5.2µM	.

High-throughput results (PubChem)
